The panel holds about 79,000 compounds, 15% with a hit somewhere; the sample as a whole holds those more often. Active and inactive are the calls of the source. No stated cut-off is given here; in the data, active means growth inhibition above about 70%; inactive means the rest.

A short description of this assay: NCI Yeast Anticancer Drug Screen. Data for the cln2 rad14 strain (AID 165).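 Further: 0% = growth equal to vehicle treated cultures.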 Conditions: S. cerevisiae cln2 rad14 strain, at 5.0 µM (retest, dose inferred, filed as 0.5), stronger effect = higher value. A digest of the protocol:
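Compounds are applied to the cln2 rad14 yeast strain, and growth is then compared with that of vehicle-treated cultures to give inhibition.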
In the case of `COc1ccc(N=N/N=c2\sc3cc(Cl)ccc3n2C)cc1`, the growth inhibition is 28% (inactive).

For `O=c1ccc2nc3ccccc3ccc-2c1`, the growth inhibition is -46% (inactive).

Regarding `CC(=O)Nc1ccc(O)c(=O)cc1`, the growth inhibition is 16% (inactive).

For `CC(=O)Oc1c([N+](=O)[O-])cc(-c2ccccc2)cc1[N+](=O)[O-]`, the growth inhibition is 9% (inactive).

Turning to `Cc1cc(O)c(C)c(C)c1N=Nc1ccccc1`, the growth inhibition was -63% (inactive).

For `CCCCCCCC/C=C\CCCCCCCC(=O)O` (tested in a mixture with another compound), the growth inhibition is 2% (inactive).

With `O=S(=O)(Nc1ccc(Cl)cc1)c1ccccc1`, the growth inhibition is -9% (inactive).

`COC(=O)[C@@]12OC[C@]34[C@H]([C@@H](O)[C@@H]1O)[C@@]1(C)CC(=O)C(O)=C(C)[C@@H]1C[C@H]3OC(=O)[C@H](OC(=O)C(Cc1ccccc1)NC(=O)OC(C)(C)C)[C@@H]24` (stereo not given in full): the growth inhibition was 33% (inactive).

`CSC(=S)n1nc(-c2cccs2)c(N=Nc2ccc(Cl)cc2)c1C(F)(F)F`: the growth inhibition is 14% (inactive).

As for `CCN1C2=NCCN2S(=O)(=O)c2ccccc21`, the growth inhibition is 14% (inactive).

On to `CCCc1cc(-c2ccc(O)c(CCC)c2)ccc1O`, for which the growth inhibition is 96% (active).

For the compound `O=[N+]([O-])c1ccc(-c2cccc(Cl)c2)c([N+](=O)[O-])c1`, the growth inhibition was -17% (inactive).

Regarding `COC(=O)Oc1nn(C(=O)OC)c(=O)c2ccccc12`, the growth inhibition was 7% (inactive).

`Cc1n(CC(C)C)c2c([n+]1CC(=O)c1ccc([N+](=O)[O-])cc1)C(=O)c1ccccc1C2=O`: the growth inhibition was 66% (inactive).

For the compound `O=C(c1ccccc1)C1C(c2ccccc2)OP(c2ccccc2)(c2ccccc2)(c2ccccc2)C1c1ccccc1` (stereo not given), the growth inhibition was 56% (inactive).

The values are drawn from PubChem BioAssay (NCI).
